Measurements reported in PubChem BioAssay (NCI).
Several values for one entry are separate records, joined by “and”; a condition that tells them apart may be missing. Equal entries are not always repeated. Compounds without any hit were thinned out: in the full panel of roughly 83,000, 20% have a hit.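 Percent growth is the endpoint: 0 to 100 indicates growth inhibition (40 means 60% inhibition), 0 means no net growth, and negative values indicate cell death.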 Unmarked numbers belong to inactive results. Activity calls are given as the source filed them. Rule for the calls: active = growth percent below 10; inactive = the rest.

Test system: SK-MEL-2 melanoma
Experiment: NCI-60 one-dose screen, 48 h (100 = growth as untreated, 0 = no growth, -100 = all killed)
Details: 10 µM unless noted

Structure (SMILES) | growth
COc1ccc(C(=O)c2ccc(OC)c(OC)c2OC)cc1 | 17.6% and 57.5%
O=C1/C(=C/c2ccccc2)CN(C(=O)C(Cl)Cl)C/C1=C\c1ccccc1 | 38.4%
C=C(C)[C@@H]1CC[C@]2(C(=O)O)CC[C@]3(C)[C@H](CC[C@@H]4[C@@]5(C)CCC(N)C(C)(C)[C@@H]5CC[C@]43C)[C@@H]12 (stereo partly drawn) | 93%
N#C/C(=C\c1ccc(Br)cc1)n1nnc2c(F)cccc21 | 28.4%
COC1=CC(=O)C(OC)=C(O)C1=O | 105%
CC(C)(C)c1cc(NC(=O)Nc2ccc(-c3cn4c(n3)sc3cc(OCCN5CCOCC5)ccc34)cc2)no1 | 10.8%
COc1cccc(C2C(C#N)=C(N)Oc3cc(OCCCCCC[P+](c4ccccc4)(c4ccccc4)c4ccccc4)ccc32)c1 (stereo not drawn) | -59.2% (active)
COc1ccc(-c2ccccc2)cc1-c1c(Nc2cc(Cl)cc(Cl)c2O)c(=O)c1=O | -26.5% (active)
Cc1ccc(S(=O)(=O)Nc2cc(Sc3ccccc3)c(O)c3ccccc23)cc1 | 81.8%
COC(=O)c1[nH]nc(OC)c1C1(C(C#N)c2nc3ccccc3s2)CCCc2ccccc21 (stereo not drawn) | 88.7%
COc1ccc(-c2cc(-c3cccc(Cl)c3)c(C#N)c(=O)[nH]2)c(OC)c1 | 105%
Cc1nc(-n2[nH]c(=O)ccc2=O)sc1N=Nc1ccccc1 | 108%
COc1ccc(-c2csc(NC(=O)CN3CCN(CCO)CC3)n2)cc1NS(=O)(=O)c1cccc2c(N(C)C)cccc12 | 86.9%
